Compounds with a hit are over-represented: about 18% of the library has one in this group of screens.
HepG2 tox = qHTS for Inhibitors of TGF-b: Cytotox Counterscreen; Potency, µM (top dose mostly 46.1 µM), actives largely listed as cytotoxic; AID 588856, 2011; 410,000 compounds, 0.76% hits; HepG2 CAGA-GFP viability, ATP luminescence, 18 h
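HepG2 CAGA-GFP cells (1000/well, DMEM with 1% FBS) received compound, then TGF-beta at 500 pg/mL final, and were incubated 18 hours at 37 degrees C. Viability was read by CellTiter-Glo luminescence. Media-only wells were set as complete cell-killing and DMSO as no toxicity.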
DT40 TDP1 no CPT = qHTS for Inhibitors of human tyrosyl-DNA phosphodiesterase 1 (TDP1): qHTS in cells in absence of CPT; DT40 Tdp1-/- hTDP1 cells, no CPT, ATP luminescence, 48 h; Potency, µM (top dose mostly 46.2 µM), hits mostly inhibitors; 420,000 compounds, 15% hits; note: nearly all actives have a fitted effect of over 55% in size
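Growth kinetics read by CellTiter-Glo luminescence after ≥48 hr at 37 °C. Cells: DT40 Tdp1-/- stably carrying human TDP1, 400 per well, compound exposure in the absence of CPT (DMSO vehicle).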
TGFb inhibitor = qHTS for Inhibitors of TGF-b; HepG2 CAGA-GFP TGF-b/SMAD3 reporter, GFP fluorescence, 18 h; TGF-beta stimulated, 500 pg/mL final; Potency, µM (highest dose often 46.1 µM), usual class: inhibitors; 410,000 compounds, 1.2% hits; note: nearly all actives have a fitted effect of over 65% in size
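Read-out: total well GFP (ex488/em500-530) summed from mean per-cell fluorescence. Cells: HEPG2 CAGA-GFP, 1% FBS DMEM, 18 h at 37 degrees C with 500 pg/mL final TGF-beta. Unstimulated wells served as the full-inhibition control; stimulated DMSO wells = 0%.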
IL1B secr inh = qHTS for Inhibitors of Inflammasome Signaling: IL-1-beta AlphaLISA Primary Screen. THP-1 LPS/ATP IL-1B secretion, AlphaLISA, 16 h; hits give low values. activity change, % at 57.5 µM. 360,000 compounds, 4.7% hits; in the data active = activity change below about -50%; inconclusive = mostly about -30% to -49%
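Secreted IL-1B measured by AlphaLISA bead assay after 16 h compound exposure of THP-1 cells; compounds (final up to 57.5 uM) added 1 h before LPS (250 ng/mL) and ATP (1.25 mM) stimulation; lower signal means less secretion.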
TDP1 inh = qHTS Assay for Inhibitors of Tyrosyl-DNA Phosphodiesterase (TDP1); recombinant TDP1, AlphaScreen DNA substrate cleavage; Potency, µM (series often up to 130 µM), usual class: inhibitors; Tyrosyl-DNA phosphodiesterase 1 (Homo sapiens), Q9NUW8; 350,000 compounds, 0.28% hits; note: nearly all actives have a fitted effect of over 40% in size
Target sequence (Q9NUW8 whole entry, looked up): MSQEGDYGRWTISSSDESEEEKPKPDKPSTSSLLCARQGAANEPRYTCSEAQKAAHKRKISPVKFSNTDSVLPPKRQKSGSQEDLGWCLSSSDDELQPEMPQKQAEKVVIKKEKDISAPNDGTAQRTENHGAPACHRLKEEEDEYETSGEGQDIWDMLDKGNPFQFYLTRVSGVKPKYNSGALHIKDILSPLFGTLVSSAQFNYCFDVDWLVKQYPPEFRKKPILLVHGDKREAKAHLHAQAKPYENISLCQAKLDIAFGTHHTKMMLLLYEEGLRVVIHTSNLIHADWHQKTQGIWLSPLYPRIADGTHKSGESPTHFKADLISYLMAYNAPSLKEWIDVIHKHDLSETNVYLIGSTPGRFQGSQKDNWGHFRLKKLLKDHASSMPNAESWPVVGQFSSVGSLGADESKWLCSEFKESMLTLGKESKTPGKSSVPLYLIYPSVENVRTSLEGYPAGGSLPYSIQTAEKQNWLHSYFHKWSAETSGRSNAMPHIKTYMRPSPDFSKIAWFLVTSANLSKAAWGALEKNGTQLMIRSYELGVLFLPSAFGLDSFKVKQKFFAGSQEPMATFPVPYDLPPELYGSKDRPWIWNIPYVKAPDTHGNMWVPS
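Tdp1 1 nM final; 15 min RT w/ cpd; substrate 15 nM, 5 min; beads 10 ug/ml, 10 min; AlphaScreen read. Neg ctrl: no enzyme.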
TDP1 cell CPT = qHTS for Inhibitors of human tyrosyl-DNA phosphodiesterase 1 (TDP1): qHTS in cells in presence of CPT | chicken DT40 Tdp1-/-;hTDP1 cells + 20 nM CPT, ATP luminescence, 48 h | Potency, µM (highest dose often 46.2 µM), actives largely listed as inhibitors | 420,000 compounds, 12% hits | AID 686979, 2013; note: nearly all actives have a fitted effect of over 55% in size
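Chicken DT40 Tdp1-/- cells complemented with human TDP1, 400 cells/well, exposed to compounds plus 20 nM camptothecin for at least 48 h at 37 C; viability read as ATP content by CellTiter-Glo luminescence.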
Hits are given with their value; . = inactive; ? = inconclusive; / = not tested or not shown; [ ] = another dose, or the depositor's remark. Unless noted, calls come from the whole dose curve; as a rule, active = well fitted curve in the direction sought with a large enough effect; inconclusive = small, poorly fitted or top-dose-only effect, or another doubt; inactive = no such curve, though single readings can be large; an effect the other way counts as inactive or inconclusive.

SMILES	HepG2 tox	DT40 TDP1 no CPT	TGFb inhibitor	IL1B secr inh	TDP1 inh	TDP1 cell CPT
Cc1cccc(OCC(=O)NCc2cc(C)nc3ccccc23)c1	.	?	.	.	.	?
O=C1OCCC/C1=C\c1ccc2c(c1)OCO2	.	.	.	.	.	.
NCCC[C@@H](N)C(=O)O	/	.	/	/	.	.
O=C(NCC(=O)N1CCN(C(c2ccccc2)c2ccccc2)CC1)c1ccccc1F	.	29.1µM	.	-52.4	/	?
Cn1c(SSc2ccc(-c3cccnc3)n2C)ccc1-c1cccnc1	.	?	?	-98	/	?
COc1cccc(/C=N/Nc2snc(SC)c2C#N)c1	.	.	?	.	.	.
Cc1ccc(-c2ccc(C3C(C#N)=C(N)Oc4n[nH]c(C)c43)o2)cc1 (stereo not given)	15.8µM	?	?	.	.	?
CC1(C(=O)NS(=O)(=O)c2cccc(Cl)c2)CCN1C(=O)C1(c2ccc(Cl)cc2)CCC1 (stereo not given)	.	?	.	.	/	?
O=C(Nc1cccc(C(=O)N2CCCc3ccccc32)c1)c1ccccc1	.	20.6µM	?	.	/	?
CCOc1cc(/C=N/NC(=O)Cc2ccc(C(F)(F)F)cc2[N+](=O)[O-])ccc1O	.	.	.	.	.	.
OC(CN1CCN(C(c2ccccc2)c2ccccc2)CC1)c1ccc(Br)cc1 (stereo not given)	.	?	.	.	/	18.4µM
COc1ccc(CCCc2nnc(SCC(=O)Nc3cccc(C)c3)o2)cc1C	.	?	?	/	/	.
COc1ccc(C(=O)c2[nH]c(N)c(C(=O)NCCc3c[nH]c4ccccc34)c2-c2ccccc2Br)cc1	/	?	/	.	/	13µM
COc1ccc(C)cc1NC(=O)c1ccc(CN2CCN(c3ccccc3)CC2)cc1	.	?	.	.	.	?
Clc1cccc(N2CCN(c3ncnc4c3nc3n4CCCC3)CC2)c1	.	20.6µM	?	/	.	16.4µM
O=C(COC(=O)c1c(F)cccc1F)NC(=O)NCc1ccccc1	.	.	?	.	/	.
CCN(CC)c1cc(C)c2cc(NC(=O)c3cccs3)ccc2n1	.	23.1µM	.	/	.	16.4µM
Cc1cc(C)c(Cn2c(C(O)c3ccccc3)nc3ccccc32)c(C)c1 (stereo not given)	.	9.2µM	16µM	/	.	18µM
N#Cc1ccc(OCC(=O)Nc2ccc(S(=O)(=O)N3CCOCC3)cc2)cc1	.	.	.	.	.	.
COc1cccc(-c2csc(N3CCN(C(=O)Nc4ccccc4Cl)CC3)n2)c1	.	?	.	.	.	?
O=C(Cc1n[nH]c(=O)c2ccccc12)OCC(=O)c1ccc(F)cc1	.	.	.	.	.	.
CCOc1ccccc1Nc1cc(C)c2cccc(C)c2n1	.	.	.	.	/	.
CCN(CC)S(=O)(=O)c1ccc(C)c(NC(=O)COc2ccc3c(C)cc(=O)oc3c2)c1	.	?	.	.	.	?
O=C(Nc1ccc(NC(=O)C2CCCCC2)nc1)c1cccs1	.	11.6µM	.	.	.	?
CCCc1c(-c2cccc(F)c2)ncn1CCc1ccccc1OC	/	14.6µM	/	-77.9	/	?
SMILES	HepG2 tox	DT40 TDP1 no CPT	TGFb inhibitor	IL1B secr inh	TDP1 inh	TDP1 cell CPT
CCOC(=O)C1(CC2CCCCO2)CCN(Cc2cc3ccccc3[nH]2)CC1 (stereo not given)	.	16µM	?	-91	.	?
CCOC(=O)CON1C(=O)C(C)(C)N(OCC(=O)OCC)C(=O)C1(C)C	.	.	.	.	.	.
O=C1c2ccccc2C(=O)N1CCC#C/C=C1\c2ccccc2C(=O)N1c1ccccc1	.	21µM	?	.	/	?
O=C(O)C1CCCC1	.	.	.	/	/	.
Cc1ccc(OCCN2CCN(c3ncnc4sc(C)c(C)c34)CC2)cc1	.	3.7µM	.	?	.	3.7µM
O=C(NC1CCCC1)C(c1ccc(F)cc1)N(Cc1ccc(Cl)cc1)C(=O)CCl (stereo not given)	.	4.11µM	.	-102.3	.	3.26µM
CN(Cc1ccccc1)C(=O)c1csc([C@@H]2O[C@H](CO)[C@H](O)[C@H](O)[C@H]2O)n1	.	.	.	.	/	.
Cc1ccc(NC(=O)C(c2ccccc2)N2CCN(CC(=O)N3CCOCC3)CC2)cc1Cl (stereo not given)	.	.	.	.	28µM	.
CN1N=C(C(=O)N2CCOc3ccc(CN4CCCC(C(=O)c5cccnc5)C4)cc3C2)CCC1=O (stereo not given)	/	?	/	/	/	.[9.04 µM]
O=C(Nc1ccc(CN2CCOCC2)cc1)c1cccc(-c2cc3ccccc3oc2=O)c1	.	?	.	?	.	16µM
Cc1cccc(C)c1NC(=O)CCCN1C(=O)CCn2nc(-c3cn(C)c4ccccc34)cc21	.	13µM	.	/	.	?
COc1cccc2c(=O)c3c(cnn3C)n(C)c12	.	?	?	-53.9	.	.
COc1ccc(Nc2cc(C)nc3ccc(OC)cc23)cc1	.	?	.	-101	/	.
Cc1cccc(NC(=O)c2ccc(F)c(S(=O)(=O)NCc3ccco3)c2)c1	.	?	.	.	.	?
Cc1cccnc1NC(=O)CCc1nnc2ccc(N3CCC4(CC3)OCCO4)nn12	.	.	.	.	.	.
COc1ccc(/C=C/C(=O)c2ccc([N+](=O)[O-])o2)cc1	.	2.59µM	?	.	/	2.31µM
O=C(CCCc1ccccc1)NCCS(=O)(=O)N1CCN(c2ccccc2F)CC1	.	18.4µM	.	.	.	?
COc1ccc(Nc2ccccc2N)cc1	.	20.6µM	?	-50.4	.	?
